Data on five compounds can be found in PubChem BioAssay.

The target of one experiment is Albumin (Bos taurus) (UniProt P02769). Briefly: bovine serum albumin binders on microarray, profiling panel, artefact control for SMM control protein annotation, biochemical, small-molecule microarray, Alexa647 label, 635/667 nm fluorescence (AID 1118).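 Also: score merges 667 nm emission intensity and signal-to-noise per printed compound spot.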 Particulars: BSA-A647 binding, fluorescence 635 nm, higher = more signal.
Experiment [1] in a line: small-molecule microarray binders of probe aXIP, primary screen, biochemical, NeuroSMM set, 635/667 nm fluorescence (AID 1119).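 Also: probe is the protein aXip251-270 applied at 1 µg/mL to compound-printed slides; binding of probe to printed compounds measured as 667 nm fluorescence plus signal to noise.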 Particulars: higher = more signal, called active from +8 up or from −8 down.
The nature of experiment [2]: small-molecule binders of probe aNOTCH3, primary screen, biochemical, small-molecule microarray, 635/667 nm fluorescence (AID 1120).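 Also: probe is a biotin-tagged antibody raised against NOTCH3 rather than NOTCH3 protein; score merges spot fluorescence near 667 nm with spot signal to noise.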 The following applies: higher = more signal.
The nature of experiment [3]: small-molecule binders of probe aNOTCH2, primary screen, biochemical, small-molecule microarray, 635/667 nm fluorescence (AID 1121).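 Also: score merges feature fluorescence read at 667 nm with its signal to noise.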 The following applies: higher = more signal.
Experiment [4] deals with Carbonic anhydrase 2 (Homo sapiens) (UniProt P00918). Briefly: CAII small-molecule binders, profiling panel, biochemical, small-molecule microarray, Alexa647-labelled CAII (AID 1122). The following applies: CAII-A647 binding fluorescence, higher = more signal.
A short description of experiment [5]: COS7 lysate on small-molecule microarray, probe aHis, 635 nm (AID 1123).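 Also: z-score combines 667nm fluorescence intensity with signal-to-noise per printed compound spot.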 Particulars: COS7 cell lysate, fluorescence, higher = more signal.
A short description of experiment [6]: compound binding in COS7 lysate, probe aLAP1, primary screen, cell lysate, small-molecule microarray (AID 1124).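 Also: lysate comes from COS7 cells expressing LAP1 and is applied at 0.3 µg/mL; score merges spot fluorescence near 667 nm with signal-to-noise over triplicate slides.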 The following applies: probe aLAP1, fluorescence, higher = more signal.
For another experiment, the system named is Sam68 (KHDRBS1). Briefly: Sam68 small-molecule binders, primary screen, biochemical, small-molecule microarray, 635 nm fluorescence (AID 1125).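 Also: score merges 667 nm channel intensity with signal to noise over triplicate slides.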 Particulars: small-molecule microarray binding, higher = more signal.
In experiment [7] the test system is Chordin-like protein 2 (CHRDL2). Briefly: CHRDL2 small-molecule binders, primary screen, biochemical, small-molecule microarray, 635 nm fluorescence (AID 1126).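 Also: printed compound slides probed with Chrdl2 protein at 4 µg/mL for 1 h at 4 C; score merges 667 nm emission intensity with signal to noise over three replicate slides.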 Particulars: small-molecule microarray binding, fluorescence 635 nm; higher = more signal.
In experiment [8] the target is Concanavalin-A (Canavalia ensiformis) (UniProt P02866). Briefly: ConA small-molecule binders, primary screen, artefact control for SMM control protein annotation, biochemical, small-molecule microarray, Alexa647 label, 635 nm (AID 1127).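 Also: z combines 667 nm emission intensity with signal-to-noise across three replicate slides.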 The following applies: ConA-A647 binding fluorescence, higher = more signal.
The nature of experiment [9]: anti-His antibody binders, primary screen, artefact control for SMM control protein annotation, biochemical, small-molecule microarray, 635 nm fluorescence (AID 1128).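 Also: score merges feature fluorescence with signal-to-noise for each printed compound spot.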 Particulars: anti-His Alexa647 antibody binding, higher = more signal.
Experiment [10] deals with Human papillomavirus type 1a E7 protein (residues 1-88). Kind of experiment: HPV1a E7 small-molecule binders, primary screen, biochemical, small-molecule microarray, residues 1-88, 635 nm (AID 1129). Particulars: small-molecule microarray binding, fluorescence 635 nm; higher = more signal.
In experiment [11] the target is Focal adhesion kinase 1 (Homo sapiens) (UniProt Q05397). Briefly: small-molecule microarray binders of FAK, primary screen, biochemical, 635/667 nm fluorescence, BSA, DTT (AID 1130).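 Also: composite of spot emission at 667 nm and signal to noise over triplicate slides.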 The following applies: PTK2 binding, 635 nm fluorescence, higher = more signal.
For experiment [12], the system named is Fibrinogen (Alexa647-labelled). Briefly: fibrinogen binders on compound microarrays, profiling panel, artefact control for SMM control-protein annotation, biochemical, small-molecule microarray, 635/667 nm fluorescence (AID 1131).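 Also: z-score merges 667 nm fluorescence with per-spot signal-to-noise over triplicate slides.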 The following applies: fibrinogen-A647 binding fluorescence, higher = more signal.
Experiment [13] has as its target Follistatin (Homo sapiens) (UniProt P19883). Briefly: follistatin binders on small-molecule microarrays, primary screen, biochemical, small-molecule microarray, 635/667 nm fluorescence (AID 1132). Particulars: FST binding, 635 nm fluorescence, higher = more signal.
Experiment [14] concerns the target Fibroblast growth factor 2 (Homo sapiens) (UniProt P09038). Briefly: FGF2 binders on small-molecule microarrays, primary screen, biochemical, small-molecule microarray, 635/667 nm fluorescence (AID 1133). Particulars: small-molecule microarray binding, FGF2, fluorescence 635/667; higher = more signal.
The nature of experiment [15]: mitochondrial membrane potential change in A549 cells, profiling panel, cell-based, JC-1 fluorescence, basal, 24 h, 100 nL (AID 1138).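 Also: A549 lung adenocarcinoma cells under basal conditions with no added stimulus; test concentration not given here.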 The following applies: higher = more signal.
The next experiment concerns Lefty1. Kind of experiment: Lefty1 binders on small-molecule microarrays, primary screen, biochemical, small-molecule microarray, 635/667 nm fluorescence (AID 1139). Particulars: small-molecule microarray binding, fluorescence 635/667; higher = more signal.
Experiment [16] relates to wheat germ agglutinin (Triticum aestivum), Alexa647-labelled. Briefly: wheat germ agglutinin binders on compound microarrays, profiling panel, artefact control for SMM control-protein annotation, biochemical, small-molecule microarray, 635/667 nm fluorescence (AID 1140).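 Also: score merges 667 nm feature emission with signal to noise over triplicate slides.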 The following applies: WGA-A647 binding, 635 nm fluorescence, higher = more signal.
Experiment [17] has as its target Luciferin 4-monooxygenase (Photinus pyralis) (UniProt P08659). Kind of experiment: firefly luciferase enzyme inhibitors, primary screen, biochemical, luminescence, purified enzyme, 2006 set (AID 1141).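 Also: cell-free assay with purified firefly luciferase at 100 ng per well in PBS; test concentration not given here.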 Particulars: SteadyGlo luminescence, 30 min, higher = more signal, called active from +8 up or from −8 down.

Calls of active or inactive are those of the source.

Chain of Focal adhesion kinase 1 (Homo sapiens) (Q05397 whole entry, looked up): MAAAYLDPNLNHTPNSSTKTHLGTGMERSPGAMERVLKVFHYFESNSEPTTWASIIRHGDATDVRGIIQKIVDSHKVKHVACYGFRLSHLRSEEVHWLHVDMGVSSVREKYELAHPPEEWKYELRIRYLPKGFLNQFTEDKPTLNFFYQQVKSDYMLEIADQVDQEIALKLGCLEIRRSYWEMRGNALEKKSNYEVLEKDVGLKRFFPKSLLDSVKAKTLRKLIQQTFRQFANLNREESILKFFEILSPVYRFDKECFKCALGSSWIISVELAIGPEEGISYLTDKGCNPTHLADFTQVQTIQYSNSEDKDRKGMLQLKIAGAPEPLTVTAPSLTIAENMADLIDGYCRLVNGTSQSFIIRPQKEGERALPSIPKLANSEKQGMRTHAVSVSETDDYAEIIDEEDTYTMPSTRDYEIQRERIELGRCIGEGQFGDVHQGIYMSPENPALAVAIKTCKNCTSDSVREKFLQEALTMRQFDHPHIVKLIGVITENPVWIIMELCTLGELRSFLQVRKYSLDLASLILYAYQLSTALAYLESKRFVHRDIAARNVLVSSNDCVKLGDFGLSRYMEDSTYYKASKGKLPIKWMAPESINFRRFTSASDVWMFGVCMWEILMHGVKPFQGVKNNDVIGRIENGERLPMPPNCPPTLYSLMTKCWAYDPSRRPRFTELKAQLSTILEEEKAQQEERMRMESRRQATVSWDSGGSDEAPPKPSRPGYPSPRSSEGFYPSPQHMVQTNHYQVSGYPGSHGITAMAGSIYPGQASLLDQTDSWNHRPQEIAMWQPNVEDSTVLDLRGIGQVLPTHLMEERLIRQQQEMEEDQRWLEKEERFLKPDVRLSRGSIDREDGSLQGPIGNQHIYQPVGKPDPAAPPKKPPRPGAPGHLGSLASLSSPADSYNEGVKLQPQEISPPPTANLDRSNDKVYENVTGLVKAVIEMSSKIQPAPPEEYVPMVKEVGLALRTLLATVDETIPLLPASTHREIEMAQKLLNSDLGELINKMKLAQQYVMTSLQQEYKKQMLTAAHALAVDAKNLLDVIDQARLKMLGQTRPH
Chain of Follistatin (Homo sapiens) (P19883 whole entry, looked up): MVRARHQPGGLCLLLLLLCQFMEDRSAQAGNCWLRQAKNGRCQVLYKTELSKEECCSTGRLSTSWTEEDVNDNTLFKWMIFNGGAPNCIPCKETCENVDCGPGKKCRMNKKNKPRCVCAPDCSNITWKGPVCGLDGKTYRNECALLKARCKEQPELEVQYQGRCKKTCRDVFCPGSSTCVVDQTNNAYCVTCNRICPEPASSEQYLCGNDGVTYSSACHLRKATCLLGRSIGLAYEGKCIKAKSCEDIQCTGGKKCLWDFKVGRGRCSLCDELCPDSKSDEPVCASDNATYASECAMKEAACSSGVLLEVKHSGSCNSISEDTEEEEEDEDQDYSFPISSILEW
Chain of Concanavalin-A (Canavalia ensiformis) (P02866 whole entry, looked up): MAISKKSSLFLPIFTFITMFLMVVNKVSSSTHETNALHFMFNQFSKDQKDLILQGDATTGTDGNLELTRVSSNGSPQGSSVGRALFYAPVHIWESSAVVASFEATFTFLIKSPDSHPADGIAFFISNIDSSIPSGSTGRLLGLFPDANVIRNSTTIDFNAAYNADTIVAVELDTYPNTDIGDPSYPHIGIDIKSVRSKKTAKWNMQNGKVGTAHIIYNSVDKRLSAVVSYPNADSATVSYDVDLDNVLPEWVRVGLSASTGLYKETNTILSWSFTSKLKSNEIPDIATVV
Chain of Fibroblast growth factor 2 (Homo sapiens) (P09038 whole entry, looked up): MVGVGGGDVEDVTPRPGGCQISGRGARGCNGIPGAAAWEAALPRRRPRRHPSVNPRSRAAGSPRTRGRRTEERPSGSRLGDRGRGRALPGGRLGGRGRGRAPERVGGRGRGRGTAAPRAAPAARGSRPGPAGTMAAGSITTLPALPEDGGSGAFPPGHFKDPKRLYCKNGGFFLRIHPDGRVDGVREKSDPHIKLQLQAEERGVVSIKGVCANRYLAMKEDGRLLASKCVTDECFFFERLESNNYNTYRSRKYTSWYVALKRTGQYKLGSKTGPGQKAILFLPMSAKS
Chain of Luciferin 4-monooxygenase (Photinus pyralis) (P08659 whole entry, looked up): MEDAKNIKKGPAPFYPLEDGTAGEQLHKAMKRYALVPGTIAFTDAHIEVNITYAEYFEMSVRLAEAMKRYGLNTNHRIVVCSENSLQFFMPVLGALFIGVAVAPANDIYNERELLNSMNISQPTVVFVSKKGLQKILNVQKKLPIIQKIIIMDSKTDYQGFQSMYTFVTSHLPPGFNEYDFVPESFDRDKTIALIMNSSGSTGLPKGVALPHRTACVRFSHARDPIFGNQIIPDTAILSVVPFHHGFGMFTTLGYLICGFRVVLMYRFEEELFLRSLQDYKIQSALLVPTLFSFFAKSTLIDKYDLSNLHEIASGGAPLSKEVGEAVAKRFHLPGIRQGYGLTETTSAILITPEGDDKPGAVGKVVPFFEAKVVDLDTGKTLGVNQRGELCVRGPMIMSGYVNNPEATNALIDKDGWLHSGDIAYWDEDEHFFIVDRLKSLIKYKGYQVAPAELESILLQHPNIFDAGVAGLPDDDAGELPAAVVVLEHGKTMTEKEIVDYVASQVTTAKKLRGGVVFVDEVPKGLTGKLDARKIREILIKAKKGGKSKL
Chain of Albumin (Bos taurus) (P02769 whole entry, looked up): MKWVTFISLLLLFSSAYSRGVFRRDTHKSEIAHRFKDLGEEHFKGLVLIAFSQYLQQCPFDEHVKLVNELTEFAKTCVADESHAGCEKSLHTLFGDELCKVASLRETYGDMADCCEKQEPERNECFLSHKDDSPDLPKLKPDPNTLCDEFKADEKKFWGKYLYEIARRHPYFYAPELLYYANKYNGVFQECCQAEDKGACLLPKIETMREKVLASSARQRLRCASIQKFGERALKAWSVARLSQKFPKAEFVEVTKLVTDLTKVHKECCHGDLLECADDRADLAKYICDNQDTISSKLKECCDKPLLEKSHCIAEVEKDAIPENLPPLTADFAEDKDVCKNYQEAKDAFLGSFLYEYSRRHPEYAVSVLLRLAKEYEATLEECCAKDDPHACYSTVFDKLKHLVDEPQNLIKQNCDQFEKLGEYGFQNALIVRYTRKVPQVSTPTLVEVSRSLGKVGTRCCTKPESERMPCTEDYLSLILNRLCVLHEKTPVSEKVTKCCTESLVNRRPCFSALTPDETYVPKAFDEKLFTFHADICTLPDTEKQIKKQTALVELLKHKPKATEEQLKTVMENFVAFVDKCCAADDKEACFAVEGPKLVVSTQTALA

`COc1cc(Br)cc(C(O)C2C=CC3C(=O)N(C)C(=O)C3N2N2CCCCC2)c1OC` (stereo not given): the composite z-score with Albumin (Bos taurus) was 0.435; in [2] it was -0.165; in experiment [3] it was -0.0708; in experiment [4] it was 0.707; in [5], 1.28; in experiment [6] it was 0.112. The composite z-score in the experiment on Sam68 (KHDRBS1) was -0.309; in [7], -1.39; in [8], 0.18; in experiment [9], 0.286; in [10], 0.665; in experiment [11], 0.446. Besides, the composite z-score in [12] was -0.83; in experiment [13], -1.02; in experiment [14], -1.38; in the experiment with Lefty1, -1.12; in [16], -0.0965. In experiment [1], the composite Z-score is 1.94 (inactive). In addition, the z-score in [15] is -0.85; in experiment [17] it was -0.141 (inactive).

`COC(=O)C[C@H]1O[C@]2(C(=O)N(C)c3ccccc32)[C@@H](C)[C@@H]1[Si](C)(C)F`: the composite z-score is -0.255 in the experiment with Albumin (Bos taurus); -0.0584 in experiment [2]; -0.161 in [3]; 0.224 in experiment [4]; 0.597 in experiment [5]; -0.0413 in [6]. Further, the composite z-score in the experiment on Sam68 (KHDRBS1) stood at 1.09; in experiment [7] it was 0.592; in experiment [8] it was 0.596; in [9] it was 0.0783; in experiment [10] it was 0.608; in experiment [11] it was 0.26. The composite z-score was 0.209 in [12]; 1.18 in experiment [13]; 2.03 in experiment [14]; 1.33 in the experiment with Lefty1; -0.0572 in [16]. For the same compound, the composite Z-score in experiment [1] is 0.448 (inactive). Besides, the z-score was 0.435 in experiment [15] and -1.82 (inactive) in experiment [17].

On to `[N-]=[N+]=NCc1ccccc1[C@@H]1OC(c2ccc(OCCCO)cc2)=N[C@]1(Cc1ccccc1)C(N)=O`, for which the composite z-score in the experiment with Albumin (Bos taurus) is 0.979; in experiment [2], 0.526; in experiment [3], 0.0646; in experiment [4], 0.783; in experiment [5] it was 1.79; in [6], 0.222. The composite z-score with Sam68 (KHDRBS1) is 1.3; in experiment [7], -0.692; in [8] it was 1.16; in experiment [9] it was 0.888; in experiment [10] it was 1.25; in experiment [11], 1.22. The composite z-score in experiment [12] was found to be 1.06; in experiment [13], 1.28; in experiment [14], 0.0766; in the experiment with Lefty1, 0.186; in [16], 1.06. In experiment [1], the composite Z-score is -0.791 (inactive). Besides, the z-score was 0.199 in [15] and -0.0322 (inactive) in experiment [17].

Consider `C=C(C)[C@@H]1CC=C(C(O)C2C=CC3C(=O)N(C)C(=O)C3N2Nc2ccccc2)CC1` (stereo not given in full), for which the composite z-score in the experiment with Albumin (Bos taurus) is 0.203; in experiment [2], 0.15; in experiment [3] it was -0.0617; in experiment [4], 0.372; in experiment [5], 0.491; in experiment [6], 0.201. Besides, the composite z-score in the experiment with Sam68 (KHDRBS1) was 0.838; in [7], 1.38; in experiment [8] it was 0.183; in experiment [9], -0.243; in [10], 1.17; in experiment [11] it was 0.427. Moreover, the composite z-score in [12] was found to be 0.262; in experiment [13], 1.38; in experiment [14] it was 1.12; in the experiment with Lefty1, 0.987; in experiment [16] it was 1.18. For the same compound, the composite Z-score in [1] was 0.0898 (inactive). Further, the z-score is 0.54 in [15] and 0.485 (inactive) in experiment [17].

Take `CCCCCN1CC=CC23O[C@@H]4C=CCCOC(=O)C4[C@H]2C(=O)N(CCCCCO)[C@@H]3C1=O` (stereo not given in full): the composite z-score in the experiment with Albumin (Bos taurus) is 0.337; in experiment [2], -0.213; in [3] it was -0.142; in experiment [4] it was 0.846; in experiment [5], 0.718; in [6] it was 0.57. Besides, the composite z-score is -1.22 with Sam68 (KHDRBS1); -0.17 in experiment [7]; -0.406 in experiment [8]; 0.587 in [9]; 0.0287 in [10]; -0.383 in experiment [11]. The composite z-score in experiment [12] is 0.302; in [13] it was -1.03; in experiment [14] it was -0.347; in the experiment on Lefty1, -0.582; in experiment [16] it was 0.796. Besides, in [1], the composite Z-score was 0.0269 (inactive). Also, the z-score in experiment [15] was 1.4; in experiment [17], 0.0192 (inactive).
